Here are results for eight compounds from PubChem BioAssay (Tox21).

Structures are written as SMILES. Where “and” joins values, the source holds several entries; their conditions need not be identical. Equal entries are not always repeated. Inconclusive results are not listed. Some structures have more than one record in an assay (separate samples or runs), and their calls can disagree. Calls of active or inactive are those of the source. Unless noted, calls come from the whole dose curve; as a rule, active = well fitted curve in the direction sought with a large enough effect in the repeat runs; inconclusive = weak or mixed curves; inactive = no such curve, though single readings can be large; an effect the other way counts as inactive or inconclusive.

Assay [1] is described as follows: qHTS assay to identify small molecule antagonists of the peroxisome proliferator-activated receptor delta (PPARd) signaling pathway - cell viability counter screen (AID 743213). Note: nearly all actives have a fitted effect of over 50% in size. Note: potency is the fitted concentration of half-maximal effect. Summed up: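 Same-well viability: cells pre-incubated 5 h, dosed with compound plus 300 nM L165041, kept 17 h at 37 C, FRET substrate 2 h RT, then CellTiter-Glo 30 min RT and luminescence.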

Assay [2] deals with Bile acid receptor (Homo sapiens) (UniProt Q96RI1). Nature of the assay: qHTS assay to identify small molecule antagonists of the farnesoid-X-receptor (FXR) signaling pathway (AID 743217; active = well fitted inhibition curve with a large enough effect in the signal ratio in the repeat runs, not every such curve was filed as active; the % refers to the signal ratio). A digest of the protocol:
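Read-out: beta-lactamase FRET fluorescence (LiveBLAzer B/G substrate, 2 h, room temperature) in GeneBLAzer FXR-UAS-bla HEK 293T cells. Compounds were co-dosed with 50 uM chenodeoxycholic acid (final) and incubated 16 h at 37 °C.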

Assay [3] in a line: qHTS assay to identify small molecule agonists of the farnesoid-X-receptor (FXR) signaling pathway - cell viability counter screen (AID 743218). Note: nearly all actives have a fitted effect of over 45% in size. Note: potency is the fitted concentration of half-maximal effect. A digest of the protocol: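 Luminescence from CellTiter-Glo, read after 30 min at RT, reports viability of GeneBLAzer FXR-UAS-bla HEK 293T cells treated 16 h with compounds in the wells used for the beta-lactamase reporter.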
Assay [4] has as its target Bile acid receptor (Homo sapiens) (UniProt Q96RI1). Nature of the assay: qHTS assay to identify small molecule agonists of the farnesoid-X-receptor (FXR) signaling pathway (AID 743220; active = well fitted activation curve with a large enough effect in the signal ratio in the repeat runs, not every such curve was filed as active; the % refers to the signal ratio). Summed up:
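FXR-UAS-bla HEK 293T cells carrying a UAS-driven beta-lactamase reporter were plated for 5 h at 37C/5% CO2, then exposed to DMSO-dissolved Tox21 10K compounds for 16 h at 37C. A LiveBLAzer B/G FRET substrate was loaded for 2 h at room temperature before fluorescence reading.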

The nature of assay [5]: qHTS assay to identify small molecule agonists of the endoplasmic reticulum stress response signaling pathway (AID 1159516; active = well fitted activation curve with a large enough effect in the signal ratio in the repeat runs, not every such curve was filed as active; the % refers to the signal ratio). A digest of the protocol: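 HeLa ESRE-bla reporter line; cpd 5 h, 37 C/5% CO2; LiveBLAzer B/G FRET substrate 2 h RT; ex 405, em 460/530 nm.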
The nature of assay [6]: qHTS assay to identify small molecule agonists of the endoplasmic reticulum stress response signaling pathway - cell viability counter screen (AID 1159517; calls by dose curve; note: nearly all actives have a fitted effect of over 50% in size; note: potency is the fitted concentration of half-maximal effect). Summed up:
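Cpd-treated ESRE-bla HeLa (5 hr, 37 C) → LiveBLAzer 2 hr RT → CellTiter-Glo 30 min RT → luminescence.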

A short description of assay [7]: qHTS assay to identify small molecule antagonists of the retinoid-related orphan receptor gamma (ROR-gamma) signaling pathway - cell viability counter screen (AID 1159520). Note: nearly all actives have a fitted effect of over 50% in size. Note: potency is the fitted concentration of half-maximal effect. A digest of the protocol: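 Tet-on ROR gamma CHO cells (1,000/well) were plated 4 hr, given compounds in DMSO for 2 hr at 37 C, then induced with 1 uM final doxycycline for 16 hr. Viability was read as ATP by CellTiter-Glo luminescence after 30 min.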

Assay [8] concerns the target Nuclear receptor ROR-gamma (Homo sapiens) (UniProt P51449). Nature of the assay: qHTS assay to identify small molecule antagonists of the retinoid-related orphan receptor gamma (ROR-gamma) signaling pathway (AID 1159521; note: nearly all actives have a fitted effect of over 50% in size; note: potency is the fitted concentration of half-maximal effect). A digest of the protocol:
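Luminescence readout (ONE-Glo, 30 min RT) after 16 h doxycycline induction; loss of signal scored as antagonism. CHO cells with TET-inducible RORγ and RORE-LUC reporter; compounds added 2 h before 1 uM final doxycycline.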

The nature of assay [9]: qHTS assay to identify small molecule agonists of the AP-1 signaling pathway - cell viability counter screen (AID 1159525; calls by dose curve; note: nearly all actives have a fitted effect of over 55% in size; note: potency is the fitted concentration of half-maximal effect). A digest of the protocol: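 Each titration point was normalised to DMSO and tetra n-octyl ammonium bromide controls. The read was Cell Titer Glo luminescence after 30 min at RT, following 5 h compound exposure of ME-180 AP-1-bla cells at 37 °C.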
Assay [10] can be described thus: qHTS assay to identify small molecule agonists of the peroxisome proliferator-activated receptor delta (PPARd) signaling pathway - cell viability counter screen (AID 743211). Note: nearly all actives have a fitted effect of over 55% in size. Note: potency is the fitted concentration of half-maximal effect. A digest of the protocol:
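Read-out: CellTiter-Glo luminescence, 30 min RT, measured in the same wells as the beta-lactamase reporter. Cells: GeneBLAzer PPAR delta UAS-bla HEK293H, 3000 cells/well, compound exposure 17 h at 37C.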

Assay [11] deals with Peroxisome proliferator-activated receptor delta (Homo sapiens) (UniProt Q03181). Nature of the assay: qHTS assay to identify small molecule agonists of the peroxisome proliferator-activated receptor delta (PPARd) signaling pathway (AID 743212; calls by dose curve). Summed up: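 Cells expressing a UAS-driven beta-lactamase reporter (PPARd-bla HEK293H) were given test compounds after a 5 h settle and kept at 37 C. Reporter activity was then measured as FRET fluorescence using LiveBLAzer B/G substrate.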

Assay [12] shares this target. Nature of the assay: qHTS assay to identify small molecule antagonists of the peroxisome proliferator-activated receptor delta (PPARd) signaling pathway (AID 743215; active = well fitted inhibition curve with a large enough effect in the signal ratio in the repeat runs, not every such curve was filed as active; the % refers to the signal ratio;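 note: cells stimulated with agonist L165041 at 300 nM final during compound exposure; series mostly up to about 62 µM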). A digest of the protocol: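 HEK293H GeneBLAzer PPARd UAS-bla reporter cells; cpd + L165041 300 nM final, 17 h 37 C; LiveBLAzer B/G FRET substrate 2 h RT; fluorescence intensity read-out. Antagonist mode.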

Assay [13] in a line: qHTS assay to identify small molecule antagonists of the farnesoid-X-receptor (FXR) signaling pathway - cell viability counter screen (AID 743221; active = well fitted cell-killing curve with a large enough effect in the repeat runs, not every such curve was filed as active; note: nearly all actives have a fitted effect of over 50% in size; note: potency is the fitted concentration of half-maximal effect). Summed up:
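HEK 293T FXR-bla cells, 5 h pre-incubation; compound + CDCA 50 uM final, 16 h, 37 C; beta-lactamase FRET read first, then CellTiter-Glo luminescence, 30 min RT.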

Assay [14] has as its target Vitamin D3 receptor (Homo sapiens) (UniProt P11473). Nature of the assay: qHTS assay to identify small molecule agonists of the vitamin D receptor (VDR) signaling pathway (AID 743222; calls by dose curve). Summed up:
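Beta-lactamase reporter readout (LiveBLAzer B/G FRET, 2 h RT) in VDR-bla cells after 16 h compound treatment at 37C, 5% CO2; cells pre-incubated 4 h before pin transfer of DMSO solutions.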

Assay [15] has the same target. Nature of the assay: qHTS assay to identify small molecule antagonists of the vitamin D receptor (VDR) signaling pathway (AID 743223; active = well fitted inhibition curve with a large enough effect in the signal ratio in the repeat runs, not every such curve was filed as active; the % refers to the signal ratio). Summed up:
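Beta-lactamase reporter read-out: FRET substrate fluorescence after 2 h at room temperature, following 16 h exposure of VDR-bla cells to test compound plus 3 nM (final) 1alpha,25-dihydroxyvitamin D3 agonist at 37C.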

A short description of assay [16]: qHTS assay to identify small molecule agonists of the vitamin D receptor (VDR) signaling pathway - cell viability counter screen (AID 743224). Note: nearly all actives have a fitted effect of over 50% in size. Note: potency is the fitted concentration of half-maximal effect. Summed up:
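Cytotoxicity counter screen: VDR-bla cells, 16 h compound exposure at 37C, 5% CO2; CellTiter-Glo luminescence, 30 min RT, same wells as bla read.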

Assay [17] can be described thus: qHTS assay to identify small molecule antagonists of the vitamin D receptor (VDR) signaling pathway - cell viability counter screen (AID 743225). Note: nearly all actives have a fitted effect of over 50% in size. Note: potency is the fitted concentration of half-maximal effect. A digest of the protocol: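 Viability counter screen run in the same wells as the beta-lactamase reporter assay: HEK 293T VDR-UAS-bla cells, 16 h compound exposure at 37C with 3 nM (final) 1-alpha,25-dihydroxyvitamin D3. CellTiter-Glo luminescence, 30 min, room temperature.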

Assay [18] has as its target Retinoic acid receptor RXR-alpha (Homo sapiens) (UniProt P19793). Nature of the assay: qHTS assay to identify small molecule agonists of the RXR signaling pathway (AID 1159527; calls by dose curve; note: nearly all actives have a fitted effect of over 35% in size). A digest of the protocol:
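Agonist mode; 9-cis retinoic acid positive control. HEK 293T UAS-bla reporter cells, 2% charcoal-stripped FBS, 16 hr compound exposure at 37 C/5% CO2. LiveBLAzer B/G FRET substrate 2 hr RT; ex 405, em 460/530 nm.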

The nature of assay [19]: qHTS assay to identify small molecule agonists of the AP-1 signaling pathway (AID 1159526; calls by dose curve).

Sequence of Retinoic acid receptor RXR-alpha (Homo sapiens) (P19793 whole entry, looked up): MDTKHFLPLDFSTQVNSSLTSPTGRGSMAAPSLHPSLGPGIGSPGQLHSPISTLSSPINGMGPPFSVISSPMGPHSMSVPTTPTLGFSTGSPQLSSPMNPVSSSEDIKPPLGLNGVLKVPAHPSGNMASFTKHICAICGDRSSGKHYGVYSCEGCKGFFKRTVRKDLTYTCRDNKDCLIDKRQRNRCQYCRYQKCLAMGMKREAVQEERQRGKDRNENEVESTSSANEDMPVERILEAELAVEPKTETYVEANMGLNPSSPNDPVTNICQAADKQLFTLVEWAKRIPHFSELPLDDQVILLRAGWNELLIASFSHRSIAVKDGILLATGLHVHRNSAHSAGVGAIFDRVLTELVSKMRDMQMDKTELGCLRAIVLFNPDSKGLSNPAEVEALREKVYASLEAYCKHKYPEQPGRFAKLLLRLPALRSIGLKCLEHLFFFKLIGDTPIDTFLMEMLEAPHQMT
Sequence of Bile acid receptor (Homo sapiens) (Q96RI1 whole entry, looked up): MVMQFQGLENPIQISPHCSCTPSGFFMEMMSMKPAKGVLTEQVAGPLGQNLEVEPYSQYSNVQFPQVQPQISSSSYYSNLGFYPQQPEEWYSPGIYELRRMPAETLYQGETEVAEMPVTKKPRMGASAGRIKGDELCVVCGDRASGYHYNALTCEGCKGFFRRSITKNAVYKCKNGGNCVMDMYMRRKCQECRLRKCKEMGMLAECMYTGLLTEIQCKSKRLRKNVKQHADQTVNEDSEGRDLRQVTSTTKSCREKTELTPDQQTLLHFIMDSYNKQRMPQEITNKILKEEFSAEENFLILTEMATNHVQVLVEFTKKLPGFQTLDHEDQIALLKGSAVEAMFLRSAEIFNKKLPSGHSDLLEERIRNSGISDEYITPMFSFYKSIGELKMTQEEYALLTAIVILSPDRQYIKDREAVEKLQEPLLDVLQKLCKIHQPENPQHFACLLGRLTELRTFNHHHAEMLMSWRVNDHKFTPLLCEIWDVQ
Sequence of Vitamin D3 receptor (Homo sapiens) (P11473 whole entry, looked up): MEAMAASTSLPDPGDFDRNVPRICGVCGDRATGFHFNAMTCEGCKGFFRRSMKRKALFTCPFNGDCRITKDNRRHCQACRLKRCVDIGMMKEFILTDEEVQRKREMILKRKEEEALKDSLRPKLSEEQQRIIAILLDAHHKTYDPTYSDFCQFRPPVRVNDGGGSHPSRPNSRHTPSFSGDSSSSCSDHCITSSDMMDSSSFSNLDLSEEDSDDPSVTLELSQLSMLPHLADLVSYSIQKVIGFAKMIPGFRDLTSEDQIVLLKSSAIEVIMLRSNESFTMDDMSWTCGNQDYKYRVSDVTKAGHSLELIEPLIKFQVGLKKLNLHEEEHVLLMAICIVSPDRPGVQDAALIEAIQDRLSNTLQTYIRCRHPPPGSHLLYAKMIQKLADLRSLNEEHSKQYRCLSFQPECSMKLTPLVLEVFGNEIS
Sequence of Peroxisome proliferator-activated receptor delta (Homo sapiens) (Q03181 whole entry, looked up): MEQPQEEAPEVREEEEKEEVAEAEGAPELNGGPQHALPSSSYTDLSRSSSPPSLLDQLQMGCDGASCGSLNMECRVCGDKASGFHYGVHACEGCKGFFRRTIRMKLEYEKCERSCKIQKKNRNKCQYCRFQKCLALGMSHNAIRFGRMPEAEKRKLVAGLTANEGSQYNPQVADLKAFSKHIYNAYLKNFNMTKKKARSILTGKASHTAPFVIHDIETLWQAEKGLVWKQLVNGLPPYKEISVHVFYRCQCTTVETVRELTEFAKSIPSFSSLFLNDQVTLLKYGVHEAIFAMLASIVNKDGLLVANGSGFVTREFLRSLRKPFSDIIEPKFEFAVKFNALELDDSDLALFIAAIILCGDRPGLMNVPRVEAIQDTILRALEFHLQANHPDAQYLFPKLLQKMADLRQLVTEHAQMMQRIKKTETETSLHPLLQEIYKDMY

For the compound `COP(=O)(OC)O/C(=C\Cl)c1cc(Cl)c(Cl)cc1Cl`, the Potency result in [1], in [2], in assay [3], in assay [4], in [5] and in assay [6] was “inactive” in each case. Besides, the Potency result in assay [7] and in assay [9] was “inactive” in each case. In [8], the Potency is 38.6 µM (active).

On to `O=C(N[C@H]1N=C(c2ccccc2F)c2cccc3c2N(CC3)C1=O)c1cc2ccccc2[nH]1`, for which the Potency entry in assay [10], in [11], in assay [12], in assay [3], in [13] and in assay [14] was “inactive” each time. Further, the Potency result in [15], in [16], in [17], in assay [6], in assay [7] and in [8] was “inactive” in each case. The Potency entry in [9] and in [18] was “inactive” in each case.

Regarding `CSC1=N[C@@](C)(c2ccccc2)C(=O)N1Nc1ccccc1`, the Potency result in assay [10], in assay [11], in assay [4], in assay [13], in assay [14] and in assay [15] was “inactive” in each case. In addition, the Potency result in [5], in assay [9], in assay [19] and in [18] was “inactive” throughout. Also, the Potency in assay [8] was 10.9 µM (active).

On to `CCN(CC)C(=S)S`, for which the Potency was 13.9 µM (active) and 3.87 µM (active) and 4.9 µM (active) in [10]; “inactive and 6.13 µM (active) and 3.47 µM (active)” in assay [1]; 22.1 µM (active) and 4.87 µM (active) and 7.76 µM (active) in assay [13]; 4.87 µM (active) and 6.92 µM (active) in assay [16]; 27.5 µM (active) and 9.63 µM (active) and 12.2 µM (active) in [8]. Also, the Potency entry in [17], in assay [6] and in [7] was “inactive” in each case.

Consider `C#CCO`, for which the Potency result in assay [10], in assay [11], in assay [1], in assay [12], in [3] and in [13] was “inactive” each time. In addition, the Potency result in assay [15], in assay [16], in [17], in assay [5], in assay [6] and in assay [7] was “inactive” each time. Besides, the Potency result in [9], in assay [19] and in assay [18] was “inactive” in each case.

Turning to `O=C(O)[C@H](O)[C@@H](O)C(=O)O`, the Potency entry in [10], in [11], in assay [1], in [2], in [3] and in [4] was “inactive” each time. The Potency entry in assay [16], in assay [17], in assay [5], in assay [6], in assay [7] and in assay [8] was “inactive” in each case. Besides, the Potency entry in assay [9] and in assay [19] was “inactive” throughout.

Take `CC(=O)[O][Pb]([c]1ccccc1)([c]1ccccc1)[c]1ccccc1`: the Potency in assay [1] is 1.23 µM (active); in assay [3], 0.549 µM (active); in [13], 1.1 µM (active); in assay [16], 1.55 µM (active); in assay [17], 0.977 µM (active); in [6], 24.5 µM (active). The Potency in assay [7] is 0.77 µM (active); in assay [8], 0.193 µM (active); in assay [9], 15.5 µM (active).

With `N#Cc1sc2c(=O)c3ccccc3c(=O)c=2sc1C#N`, the Potency in assay [10] is 7.76 µM (active); in [1], 12.3 µM (active); in assay [3], 34.7 µM (active); in assay [13] it was 34.7 µM (active); in assay [16] it was 4.9 µM (active); in assay [17], 11 µM (active). Moreover, the Potency in assay [6] is 6.92 µM (active); in [7], 2.17 µM (active); in assay [8] it was 13.7 µM (active); in assay [9] it was 0.389 µM (active). The Potency result in assay [4] is “inactive”.
